Test results taken from PubChem BioAssay.
Calls of active or inactive are those of the source.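 Rule for the calls, unless noted: active = compounds that lower survival of HCT116 colon cancer cells in the luminescence readout, no numeric limit stated; inactive = the rest.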

Key:
[1] = stimulators of nuclear beta-catenin in C2C12, primary screen, imaging, WNT3A-conditioned medium, mouse C2C12, NPC library (AID 1117326; in the data active = nuclear beta-catenin stimulation mostly above about 4.2%, no sharp cut-off; inactive = mostly below about 10%; note: reference of the scale not given here); details: stronger effect = higher value
[2] = stimulators of insulin release from INS-1E, primary screen, cell-based, 5 mM glucose, NPC library (AID 1117329;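 active = compound raises insulin release from rat beta cells at 5 mM glucose, no numeric limit stated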; note: reference of the scale not given here); details: rat INS-1E insulin secretion, at 10 µM, stronger effect = higher value
[3] = growth inhibition of GSK3B-pretreated HCT116 cells – cell-based, CellTiter-Glo, 0.2 to 20 µM (AID 1117336;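 active = compounds lowering colon cancer cell viability after pretreatment blocking the GSK3B kinase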); details: HCT116 viability after GSK3B inhibitor, at 20 µM, stronger effect = higher value
[4] = inhibition of endothelial tube formation, primary screen, imaging, VEGF stimulated, CD31 staining, tube area, NPC library (AID 1117340;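 active = compound that reduces growth-factor-driven endothelial tube area in a mixed cell culture, no cutoff stated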); details: VEGF-stimulated ADSC/ECFC co-culture, at 10 µM, stronger effect = higher value
[5] = glucagon-like peptide 1 release enhancers, primary assay, NCI-H716 cell line, NPC library (AID 1117341;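 active = compound raises GLP1 secretion from the human gut endocrine cells, with no numeric limit stated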; note: reference of the scale not given here); details: NCI-H716 cells, at 10 µM, stronger effect = higher value
[6] = HCT116 colon cancer cell growth inhibition, primary screen, CellTiter-Glo luminescence, NPC library (AID 1117342); details: at 20 µM (top of the series)
[7] = CellTiter-Glo luminescent readout of SW480 viability loss, NPC library primary (AID 1117343;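 active = compounds that lower viability of the colon cancer cells in the luminescence readout, with no numeric limit stated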); details: CellTiter-Glo luminescence; at 20 µM (top of the series)
[8] = decreased DLD-1 cellular survival, CellTiter-Glo luminescent readout, NPC compound collection, primary HTS (AID 1117346;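 active = compounds that lower survival of DLD-1 colon cancer cells in the luminescence readout, no cutoff given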); details: DLD-1 viability, CellTiter-Glo luminescence; at 20 µM (top of the series)

SMILES: Cc1ccc2c(n1)Oc1ccc(C(C)C(=O)OCC(=O)N(C)C)cc1C2 (stereo not given)
- nuclear beta-catenin stimulation ([1]; at 10 µM): 0.6% (inactive)
- nuclear beta-catenin stimulation ([1]; stimulation, at 2 µM): -2.8%
- insulin secretion stimulation [2]: 1.8% (inactive)
- viability decrease [3]: 28.6% (inactive)
- tube area decrease [4]: -10% (inactive)
- GLP1 secretion stimulation [5]: 3.6% (inactive)
- inhibition of viability [6]: 20.4% (inactive)
- viability decrease (inhibition) [7]: -3.8% (inactive)
- viability decrease (inhibition) [8]: -1.1% (inactive)

SMILES: COc1cc(C=C2CCC/C(=C\c3ccc(O)c(OC)c3)C2=O)ccc1O
- nuclear beta-catenin stimulation ([1]; at 10 µM): 118% (active)
- nuclear beta-catenin stimulation ([1]; stimulation, at 2 µM): 4.1%
- insulin secretion stimulation [2]: 11.1% (inactive)
- viability decrease [3]: 99.1% (active)
- tube area decrease [4]: 106% (active)
- GLP1 secretion stimulation [5]: -3% (inactive)
- inhibition of viability [6]: 99.5% (active)
- viability decrease (inhibition) [7]: 103% (active)
- viability decrease (inhibition) [8]: 101% (active)

SMILES: O=C(CCC1CCN(Cc2ccccc2)CC1)c1ccc2c(c1)NCCCC2
- nuclear beta-catenin stimulation ([1]; at 10 µM): 3.2% (inactive)
- nuclear beta-catenin stimulation ([1]; stimulation, at 2 µM): 3.5%
- insulin secretion stimulation [2]: 4.2% (inactive)
- viability decrease [3]: 53.5% (active)
- tube area decrease [4]: 12.9% (inactive)
- GLP1 secretion stimulation [5]: 4.3% (inactive)
- inhibition of viability [6]: 81.9% (active)
- viability decrease (inhibition) [7]: 93.9% (active)
- viability decrease (inhibition) [8]: 62.1% (active)

SMILES: COc1cc(C(=S)N2CCOCC2)ccc1O
- nuclear beta-catenin stimulation ([1]; at 10 µM): 1.6% (inactive)
- nuclear beta-catenin stimulation ([1]; stimulation, at 2 µM): 0%
- insulin secretion stimulation [2]: 3.9% (inactive)
- viability decrease [3]: -5.7% (inactive)
- tube area decrease [4]: 1.9% (inactive)
- GLP1 secretion stimulation [5]: -3.6% (inactive)
- inhibition of viability [6]: -4.3% (inactive)
- viability decrease (inhibition) [7]: -4.6% (inactive)
- viability decrease (inhibition) [8]: -2.7% (inactive)

SMILES: CCCCCCCCCCCCOCCOCCOCCOCCOCCOCCOCCOCCOCCO
- nuclear beta-catenin stimulation ([1]; at 10 µM): 3.9% (inactive)
- nuclear beta-catenin stimulation ([1]; stimulation, at 2 µM): 1.9%
- insulin secretion stimulation [2]: 0.8% (inactive)
- viability decrease [3]: 78.1% (active)
- tube area decrease [4]: 47.8% (active)
- GLP1 secretion stimulation [5]: 33.5% (active)
- inhibition of viability [6]: 96.8% (active)
- viability decrease (inhibition) [7]: 124% (active)
- viability decrease (inhibition) [8]: 104% (active)

SMILES: COc1cc2c(cc1OC)C(=O)CC2
- nuclear beta-catenin stimulation ([1]; at 10 µM): 0.3% (inactive)
- nuclear beta-catenin stimulation ([1]; stimulation, at 2 µM): 2%
- insulin secretion stimulation [2]: 0.2% (inactive)
- viability decrease [3]: -1.6% (inactive)
- tube area decrease [4]: 3.8% (inactive)
- GLP1 secretion stimulation [5]: 3.1% (inactive)
- inhibition of viability [6]: -8.1% (inactive)
- viability decrease (inhibition) [7]: 4.2% (inactive)
- viability decrease (inhibition) [8]: 14.9% (inactive)

SMILES: Oc1ccccc1
- nuclear beta-catenin stimulation ([1]; at 10 µM): -0.4% (inactive)
- nuclear beta-catenin stimulation ([1]; stimulation, at 2 µM): 0.2%
- insulin secretion stimulation [2]: -0.2% (active)
- viability decrease [3]: -6.9% (inactive)
- tube area decrease [4]: -36.6% (inactive)
- GLP1 secretion stimulation [5]: 0.5% (inactive)
- inhibition of viability [6]: -11.1% (inactive)
- viability decrease (inhibition) [7]: 42.7% (inactive)
- viability decrease (inhibition) [8]: 0.9% (inactive)

SMILES: N[C@H](C(=O)O)c1ccc(O)cc1
- nuclear beta-catenin stimulation ([1]; at 10 µM): 2.5% (inactive)
- nuclear beta-catenin stimulation ([1]; stimulation, at 2 µM): 3.1%
- insulin secretion stimulation [2]: 5.2% (inactive)
- viability decrease [3]: -0.7% (inactive)
- tube area decrease [4]: -7.9% (inactive)
- GLP1 secretion stimulation [5]: -2.9% (inactive)
- inhibition of viability [6]: 6% (inactive)
- viability decrease (inhibition) [7]: 13.1% (inactive)
- viability decrease (inhibition) [8]: -2.7% (inactive)

SMILES: CC(CSC(=O)c1ccccc1)C(=O)N1C[C@@H](Sc2ccccc2)C[C@H]1C(=O)O (stereo not given in full)
- nuclear beta-catenin stimulation ([1]; at 10 µM): -1% (inactive)
- nuclear beta-catenin stimulation ([1]; stimulation, at 2 µM): -0.2%
- insulin secretion stimulation [2]: 6.4% (inactive)
- viability decrease [3]: -18.3% (inactive)
- tube area decrease [4]: -27% (inactive)
- GLP1 secretion stimulation [5]: -4% (inactive)
- inhibition of viability [6]: 6.5% (inactive)
- viability decrease (inhibition) [7]: 47.6% (inactive)
- viability decrease (inhibition) [8]: 27.7% (inactive)

SMILES: O=Cc1ccccc1C=O
- nuclear beta-catenin stimulation ([1]; at 10 µM): -0.8% (inactive)
- nuclear beta-catenin stimulation ([1]; stimulation, at 2 µM): 0.2%
- insulin secretion stimulation [2]: -0.6% (inactive)
- viability decrease [3]: 1.65% (inactive)
- tube area decrease [4]: 9.9% (inactive)
- GLP1 secretion stimulation [5]: 2.6% (inactive)
- inhibition of viability [6]: -1.7% (inactive)
- viability decrease (inhibition) [7]: 12.2% (inactive)
- viability decrease (inhibition) [8]: -1.7% (inactive)

SMILES: Cc1ccc(C(=O)C(=O)O)cc1C
- nuclear beta-catenin stimulation ([1]; at 10 µM): 1% (inactive)
- nuclear beta-catenin stimulation ([1]; stimulation, at 2 µM): 1.8%
- insulin secretion stimulation [2]: 2.9% (inactive)
- viability decrease [3]: -10.8% (inactive)
- tube area decrease [4]: -6.7% (inactive)
- GLP1 secretion stimulation [5]: -3.1% (inactive)
- inhibition of viability [6]: -6.7% (inactive)
- viability decrease (inhibition) [7]: 17.4% (inactive)
- viability decrease (inhibition) [8]: -5% (inactive)

SMILES: O=C(O)Cn1cnnn1
- nuclear beta-catenin stimulation ([1]; at 10 µM): 0.5% (inactive)
- nuclear beta-catenin stimulation ([1]; stimulation, at 2 µM): -0.1%
- insulin secretion stimulation [2]: -0.9% (inactive)
- viability decrease [3]: -1.1% (inactive)
- tube area decrease [4]: -3.2% (inactive)
- GLP1 secretion stimulation [5]: 3.3% (inactive)
- inhibition of viability [6]: 4.9% (inactive)
- viability decrease (inhibition) [7]: -14.8% (inactive)
- viability decrease (inhibition) [8]: 6% (inactive)

SMILES: NC(=O)NNc1ccccc1
- nuclear beta-catenin stimulation ([1]; at 10 µM): 3.2% (inactive)
- nuclear beta-catenin stimulation ([1]; stimulation, at 2 µM): 0.7%
- insulin secretion stimulation [2]: -1.9% (inactive)
- viability decrease [3]: -9.75% (inactive)
- tube area decrease [4]: 16% (inactive)
- GLP1 secretion stimulation [5]: 1.4% (inactive)
- inhibition of viability [6]: -3% (inactive)
- viability decrease (inhibition) [7]: 30.5% (inactive)
- viability decrease (inhibition) [8]: 7.45% (inactive)

SMILES: COC(=O)c1cc(S(N)(=O)=O)ccc1OC
- nuclear beta-catenin stimulation ([1]; at 10 µM): 0.9% (inactive)
- nuclear beta-catenin stimulation ([1]; stimulation, at 2 µM): 1.4%
- insulin secretion stimulation [2]: -0.15% (inactive)
- viability decrease [3]: -6.1% (inactive)
- tube area decrease [4]: 1.6% (inactive)
- GLP1 secretion stimulation [5]: 0.1% (inactive)
- inhibition of viability [6]: -5.9% (inactive)
- viability decrease (inhibition) [7]: -8.9% (inactive)
- viability decrease (inhibition) [8]: -2.9% (inactive)

SMILES: Cc1c(C)c2c(c(C)c1OC(=O)CCC(=O)OCCO)CC[C@@](C)(CCC[C@H](C)CCC[C@H](C)CCCC(C)C)O2
- nuclear beta-catenin stimulation ([1]; at 10 µM): 0% (inactive)
- nuclear beta-catenin stimulation ([1]; stimulation, at 2 µM): -0.6%
- insulin secretion stimulation [2]: 0.25% (inactive)
- viability decrease [3]: 116% (active)
- tube area decrease [4]: 17.4% (inactive)
- GLP1 secretion stimulation [5]: 23% (active)
- inhibition of viability [6]: 122% (active)
- viability decrease (inhibition) [7]: 157% (active)
- viability decrease (inhibition) [8]: 101% (active)
